Rango release inh: prevents RanGTP from dissociating the Rango-importin beta complex; Potency, µM (top dose mostly 46.1 µM), for inactives: top-dose activity change, negative = inhibition; AID 540253; 340,000 compounds, 0.071% hits; O95149+P62826; Biochemical FRET Rango-importin beta, RanGTP-induced dissociation; further: potency means the concentration at half of the fitted maximal effect; % of control where 0% means no effect; nearly all actives have a fitted effect of over 45% in size
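Two FRET readings bracket the reaction: one 5 min after compound meets Rango–importin beta, another 45 min after RanGTP-RCC1 (0.6 uM Ran, 0.2 uM RCC1, 2 mM GTP) is added. Only the second defines inhibition.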
p53 reactivator: restores transcriptional activity of mutant p53; H1299 p53-A138V BP100-luciferase reporter, luminescence, 24 h; Potency, µM (titrated, usually from 92.2 µM), for inactives: at the top dose activity change, positive = activation, usual class: activators; 320,000 compounds, 0.063% hits; AID 504706; active means well fitted activation curve with a large enough effect; inconclusive means small, poorly fitted or top-dose-only effect; inactive means no such curve, though single readings can be large or run the other way; further: potency means the concentration at half of the fitted maximal effect; % of control where 0% means no effect; nearly all actives have a fitted effect of over 45% in size
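H1299 (p53-null), stable ts p53-A138V + BP100-Luc; 1000 cells/well, Opti-MEM/10% FBS; cpd 4 pt, 1:5; 24 h, 37 deg C, 5% CO2; detection reagent 10 min RT; luminescence.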
Rango complex inh: inhibitors of Rango-importin beta complex formation. Q14974. Rango CFP/YFP FRET sensor + importin beta, 45 min. Potency, µM (highest dose often 92.2 µM), for the others: at the top dose inhibition of complex formation. 340,000 compounds, 0.031% hits. AID 540263;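 further: potency means the concentration at half of the fitted maximal effect; 0% = DMSO wells and 100% = buffer wells lacking importin beta; nearly all actives have a fitted effect of over 15% in size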
Target sequence (Q14974 whole entry, looked up): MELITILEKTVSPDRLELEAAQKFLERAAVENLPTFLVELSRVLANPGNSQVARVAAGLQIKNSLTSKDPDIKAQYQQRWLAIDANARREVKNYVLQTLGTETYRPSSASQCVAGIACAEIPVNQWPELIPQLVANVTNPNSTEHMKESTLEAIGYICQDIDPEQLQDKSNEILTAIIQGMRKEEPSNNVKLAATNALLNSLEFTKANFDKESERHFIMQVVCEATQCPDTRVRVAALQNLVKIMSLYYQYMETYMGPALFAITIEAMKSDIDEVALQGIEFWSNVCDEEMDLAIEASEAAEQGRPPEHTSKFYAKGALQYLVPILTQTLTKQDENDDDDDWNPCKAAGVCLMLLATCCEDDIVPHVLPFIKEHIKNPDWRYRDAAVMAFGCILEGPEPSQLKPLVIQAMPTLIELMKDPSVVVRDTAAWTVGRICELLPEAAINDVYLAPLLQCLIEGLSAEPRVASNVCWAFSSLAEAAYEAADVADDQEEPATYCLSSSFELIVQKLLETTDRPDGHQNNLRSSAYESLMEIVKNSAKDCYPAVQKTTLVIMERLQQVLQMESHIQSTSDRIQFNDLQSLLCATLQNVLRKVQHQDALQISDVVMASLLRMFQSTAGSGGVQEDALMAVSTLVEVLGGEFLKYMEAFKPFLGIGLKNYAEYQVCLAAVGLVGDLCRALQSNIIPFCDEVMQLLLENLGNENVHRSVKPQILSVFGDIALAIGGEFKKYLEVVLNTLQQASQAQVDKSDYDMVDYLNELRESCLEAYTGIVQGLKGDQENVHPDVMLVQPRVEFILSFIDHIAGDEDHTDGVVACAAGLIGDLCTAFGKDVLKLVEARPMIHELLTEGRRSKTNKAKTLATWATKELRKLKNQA
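Inhibition scored from the CFP 486 nm/YFP 530 nm FRET ratio 45 min after adding 0.125 microM importin beta to 50 nM Rango biosensor preincubated 5 min with compound (room temperature, PBS with DTT, Tween-20, BSA). No-importin wells as positive control.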
TSHR antag: antagonists of human thyroid stimulating hormone receptor | P16473 | activity change, negative = inhibition, % at 11.5 µM | TSHR-expressing cells, TSH-stimulated cAMP HTRF, 2 h; hits give low values | AID 504810 | 330,000 compounds, 0.2% hits;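 active means activity change below a set negative limit, meaning inhibition stronger than a set level, cut at about -70% in these data; inconclusive means activity change between two set negative limits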; further: on the % scale 0 is the no-effect control and ±100 the full control effect
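Competitive HTRF cAMP read-out (cryptate anti-cAMP antibody, cAMP-d2; 30 min, room temperature) in freshly harvested TSHR cells. Compounds added before TSH at EC80 (4nM final), followed by 2 hours' incubation at 37 deg C.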
Akt phos inh: Akt phosphorylation inhibition | Neuro2A IGF-stimulated pAkt S473 HTRF, 20 min; hits give low values | 360,000 compounds, 0.32% hits | activity change, % for hits at 50 µM; in the data active means activity change below about -80%; inconclusive means mostly about -51% to -80%; further: on the % scale 0 is the no-effect control and ±100 the full control effect
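Neuro2A cells in DMEM with 0.5% FBS, overnight at 37 deg C, given compound at single 50 µM final, then IGF (6 nM final) for 20 min at 37 deg C. Lysed; phospho-Akt Ser473 by HTRF after 24 h, 665/615 ratio.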
* = called active by the depositor. An excerpt weighted towards active compounds, which were near 0.62% of everything screened. Unless noted, the call rests on the fitted dose curve.

`CCOc1ccc(Nc2ncnc3c2nnn3Cc2ccccc2)cc1` gave Rango release inh 42.2%, Rango complex inh -1.0%, TSHR antag 18.5 and Akt phos inh inactive.
For CN1/C(=C\C=C\C2=[N+](C)c3ccc4ccccc4c3C2(C)C)C(C)(C)c2ccccc21 the results were p53 reactivator -15.6% and TSHR antag -92.7*.
Cc1ccccc1N(CC(=O)NC1CCCC1)C(=O)c1csnn1 was read as Rango release inh -16.8%, p53 reactivator 2.8%, Rango complex inh 5.5%, TSHR antag 3.0 and Akt phos inh inactive.
For CNc1ccc2oc(C[C@H]3O[C@@]4(CC[C@H]3C)O[C@H]([C@H](C)C(=O)c3ccc[nH]3)[C@H](C)C[C@H]4C)nc2c1C(=O)O the results were Rango release inh -9.2%, p53 reactivator 1.0%, Rango complex inh 0.6%, TSHR antag -90.0* and Akt phos inh inactive.
Screening O=S(c1ccccc1)c1ccccc1 returned Rango release inh 5.1%, Rango complex inh inconclusive and Akt phos inh inactive.
`C[C@]12CC[C@H](O)C[C@H]1CC[C@@H]1[C@@H]2CC[C@]2(C)[C@@H](C3=CC(=O)OC3)CC[C@]12O` gave Rango release inh -4.4%, p53 reactivator -10.7%, Rango complex inh -2.5%, TSHR antag -78.1* and Akt phos inh inactive.
For CC12CCC(O)CC1CCC1C2CCC2(C)C(C3=CC(=O)OC3)CCC12O (configuration not stated) the results were Rango release inh -6.0%, Rango complex inh 0.3% and Akt phos inh inactive.
For CC1(C)CC2CC(C)(CN2S(=O)(=O)c2cccc(C(=O)OCC(=O)NC(N)=O)c2)C1 (configuration not stated) the results were Rango release inh -5.4%, p53 reactivator 8.9%, Rango complex inh inconclusive, TSHR antag 0.4 and Akt phos inh inactive.
Screening CC12CCC(O)CC1CCC1C2CCC2(C)C(C3=CC(=O)OC3)C(O)CC12O (configuration not stated) returned Rango release inh 7.8%, Rango complex inh 1.0% and Akt phos inh inactive.
Screening C[C@]12CC[C@H]3C(CCC4(O)CC(O)CC[C@]34C=O)C1=CC[C@H]2c1ccc(=O)oc1 (some centres not stated) returned Rango release inh 6.8%, p53 reactivator -5.3%, Rango complex inh 0.9%, TSHR antag inconclusive and Akt phos inh inactive.
Screening Cc1ccccc1-[n+]1c(-c2ccccc2)cc(-c2ccccc2)cc1-c1ccccc1 returned Rango release inh -0.8%, p53 reactivator -9.4%, Rango complex inh -3.2%, TSHR antag -74.8* and Akt phos inh inactive.
O=P(O)(O)c1ccccc1OCCOCCOCCOCCOc1ccccc1P(=O)(O)O was read as Rango release inh 2.8%, p53 reactivator inconclusive, Rango complex inh -0.3%, TSHR antag -3.3 and Akt phos inh inactive.
For CCOC(=O)C1C(=O)N(C)C2(C)CC1c1cc(OC)ccc1O2 (configuration not stated) the results were Rango release inh -3.6%, p53 reactivator -4.0%, Rango complex inh -2.8%, TSHR antag -10.2 and Akt phos inh inactive.
`CN1CC[C@@]2(C)c3cc(OC(=O)Nc4ccccc4)ccc3N(C)[C@@H]12` gave TSHR antag -3.8.
`CCOC(=O)C1C(=O)N(C)C2(C)CC1c1ccccc1O2` (configuration not stated) gave Rango release inh 14.7%, p53 reactivator -6.7%, Rango complex inh -0.5%, TSHR antag -2.7 and Akt phos inh -114.2%*.
CN1CCN(c2ccc([N+](=O)[O-])c3no[n+]([O-])c23)CC1 was read as Rango release inh inconclusive, p53 reactivator -15.9%, Rango complex inh inconclusive, TSHR antag -96.9* and Akt phos inh inactive.
For Nc1ccccc1N=Cc1c(O)n(CCC2=CCCCC2)c(=O)[nH]c1=O the results were Rango release inh 22.2%, p53 reactivator inconclusive, Rango complex inh 4.2%, TSHR antag 2.4 and Akt phos inh -115.5%*.
CCN1/C(=C/C=C/C2=[N+](CC)c3ccccc3C2(C)C)C(C)(C)c2ccccc21 was read as Akt phos inh inactive.
For CC(=O)O[C@H]1[C@H]2O[C@]23[C@@H]2CC[C@]4(O)C[C@@H](O)CC[C@]4(C)C2CC[C@]3(C)[C@H]1c1ccc(=O)oc1 (some centres not stated) the results were Rango release inh 12.5%, p53 reactivator -6.2%, Rango complex inh -0.1%, TSHR antag -79.3* and Akt phos inh inactive.
For C[C@]12CC[C@H](O)C[C@H]1CC[C@@H]1[C@@H]2C[C@@H](O)[C@]2(C)[C@@H](C3=CC(=O)OC3)CC[C@]12O the results were Rango release inh -7.2%, p53 reactivator -9.4%, Rango complex inh -1.9%, TSHR antag -75.3* and Akt phos inh inactive.

From PubChem
